Hit rate of the full screen: of about 360,000 compounds, about 1,400 (0.39%) were called active. Many of the other results were omitted from the sample, so actives are more common in it than they were. A number with no mark means an inactive call. No stated cut-off is given here; in the data, active means inhibition above about 21%; inactive means the rest.
Biological target: Receptor-interacting serine/threonine-protein kinase 2 (Homo sapiens) (UniProt O43353)
Assay: NOD2-RIPK2 binding disruptors in cells, primary screen, fluorescence, CHO cells, BLA complementation (AID 624267);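 further: 0% = vehicle only and 100% = reference blocker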
Settings: CHO BLA complementation NOD2-RIPK2, CCF4 ratio; at 4.98 µM; stronger effect = higher value

Sequence of Receptor-interacting serine/threonine-protein kinase 2 (Homo sapiens) (O43353 whole entry, looked up): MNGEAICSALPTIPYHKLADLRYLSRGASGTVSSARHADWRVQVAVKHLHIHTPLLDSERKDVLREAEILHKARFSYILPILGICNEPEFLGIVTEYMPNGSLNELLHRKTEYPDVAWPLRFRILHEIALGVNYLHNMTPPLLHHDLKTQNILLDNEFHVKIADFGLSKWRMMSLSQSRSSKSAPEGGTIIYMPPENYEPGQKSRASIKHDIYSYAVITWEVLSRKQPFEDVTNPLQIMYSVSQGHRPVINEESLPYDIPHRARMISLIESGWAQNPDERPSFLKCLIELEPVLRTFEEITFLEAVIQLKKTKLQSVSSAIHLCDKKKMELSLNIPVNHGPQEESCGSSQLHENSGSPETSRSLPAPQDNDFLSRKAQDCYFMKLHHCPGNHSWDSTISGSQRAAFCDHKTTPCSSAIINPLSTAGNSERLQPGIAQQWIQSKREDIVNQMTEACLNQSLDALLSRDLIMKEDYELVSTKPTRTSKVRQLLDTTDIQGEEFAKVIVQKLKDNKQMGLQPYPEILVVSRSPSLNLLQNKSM

Point of comparison: `O=C(CSc1ncn[nH]1)Nc1nc2c(F)c(F)c(F)cc2s1`, inhibition 2.77%. Against it:
- COc1ccc(CN2CCCCC2C)cc1OC (stereo not given) — lower, -10.3%
- C/C(CC(C)C)=N\Oc1nc(C)cc(C)n1 — lower, -7.31%
- COCCCNC(=O)CN1CCN(Cc2ccccc2Cl)C1=O — higher, 5.43%
- CCc1ccccc1N(CC(=O)N1CCN(c2ccccc2F)CC1)S(C)(=O)=O — lower, -2.64%
- O=C(CNC(=O)c1ccccc1)NCC(=O)OCc1ccc(Cl)cc1 — lower, 1.19%
- O=C(CNC(=O)Cc1ccccc1)NCC(=O)OCC(=O)c1ccccc1Cl — lower, -8.44%
- O=C(Nc1ccc(CSc2ccccc2)cc1)c1ccc(CN2CCOCC2)cc1 — lower, -2.26%
- O=C(Cc1ccccc1)Nc1c(Cl)ccc2nsnc12 — lower, -10.4%
- C=CC(COCc1ccccc1)N(Cc1ccccc1)S(=O)(=O)c1ccccc1Br (stereo not given) — lower, 0.84%
- COc1cc(C)c(C(C)C)cc1S(=O)(=O)n1ccnc1 — lower, -1.8%
- O=C(NCc1ccncc1)C1CCN(C(=O)c2cccc(Cl)c2)CC1 — lower, -2.02%
- CCN(C(=O)CSc1cccc[n+]1[O-])c1ccccc1 — lower, 1.91%
- COCCCn1c(Cc2csc(Nc3cccc(Cl)c3)n2)nnc1SCC(=O)OC1CCCCC1 — lower, -7.45%
- Cn1c(Cc2cccc3ccccc23)nnc1SCC(=O)N1CCN(c2cccc(Cl)c2)CC1 — lower, 2.05%
- CNC(=O)n1ccc(C(=O)N2CCCCC2)n1 — lower, 1.22%
- O=C(NN1C(=O)C2C3C=CC(O3)C2C1=O)c1ccccc1 (stereo not given) — lower, -0.12%
- CCSc1nnc(SCC(=O)NNC(=O)c2ccccc2F)s1 — lower, -9.88%
- Cc1nnc(SCC(=O)NC2CCCC2)s1 — lower, -7.66%
- CCOc1ccc(/C(O)=C2/C(=O)C(=O)N(Cc3cccnc3)C2c2ccc(N(C)C)cc2)c(C)c1 (stereo not given) — lower, -5.35%
- O=C(COc1nsnc1N1CCOCC1)Nc1ccccc1Cl — lower, -6.94%
- C/C(=N\NS(=O)(=O)c1ccc(Cl)cc1)c1ccc(NC(=O)c2ccco2)cc1 — higher, 7.02%
- CN(C)/C=C(/C(=O)c1ccccc1)S(=O)(=O)c1ccc(Cl)cc1 — higher, 10.5%
- CCOc1ccc(CN2CCC(n3nccc3NC(=O)C3CC3)CC2)cc1CO — lower, -4.91%
- Cc1cc(NC(=O)CN2CCC(O)(c3cccc(F)c3)CC2)no1 — lower, -7.88%
- NC(=O)COc1ccccc1C(=O)NC12CC3CC(CC(C3)C1)C2 — lower, 2.45%
- CCSc1ccccc1C(=O)Nc1ccc2c(c1)OCO2 — lower, 1.86%
- O=C(CNc1ccccc1N1CCCC1=O)Nc1cc(Cl)ccc1-n1cncn1 — higher, 4.89%
- COc1ccccc1Oc1ccc(N2CC(C(=O)OCC(=O)c3ccc(F)cc3)CC2=O)cc1 (stereo not given) — lower, -13.1%
- Cc1ccccc1CS(=O)(=O)CC1(O)CCN(C(=O)c2cccc(C(F)(F)F)c2)CC1 — lower, -2.24%
- CC(C)(C)n1nc2c(c1NC(=O)c1ccc(S(=O)(=O)N3CCCC3)cc1)CS(=O)C2 (stereo not given) — lower, 1.52%
- Cc1cccc(OC(C)C(=O)N2CCc3ccccc3C2)c1 (stereo not given) — lower, -10.7%
- O=[N+]([O-])c1ccc(N2CCN(c3ccc(O)cc3)CC2)c(Cl)c1 — lower, -4.55%
- O=C(NCCC1=CCCCC1)c1ccc(Cl)c([N+](=O)[O-])c1 — lower, -8.9%
- O=C(Oc1ccccc1Cl)c1ccc(N2CCOCC2)c([N+](=O)[O-])c1 — lower, 1.05%
- N#Cc1cc([N+](=O)[O-])ccc1NC(=O)COC(=O)c1cnccn1 — lower, -8.54%
- CSc1ccccc1NC(=O)c1cnc2sc(C)cn2c1=O — lower, -0.62%
- CN(CC(=O)Nc1ccc(F)cc1)CC(=O)N1CCCCC1 — higher, 3.04%
- O=C(CSc1ncn[nH]1)Nc1nsc(-c2ccccc2)n1 — lower, 1.03%
- CCN(C(=O)Cc1nc(N)n[nH]1)C1(C(=O)Nc2ccccc2)CCCCC1 — lower, -2.08%
- O=C(NN1C(=O)C2C3C=CC(O3)C2C1=O)c1ccncc1 (stereo not given) — lower, -1.04%
- Cc1nn(C)c(C)c1C(C)NC(=O)c1ccc(OC2CCN(Cc3ccccn3)CC2)cc1 (stereo not given) — lower, -7.27%
- N#CCCN(C(=O)COC(=O)c1ccc(S(=O)(=O)N2CCCCCC2)cc1)c1ccccc1 — lower, -9.9%
- NC(CSC12CC3CC(CC(C3)C1)C2)C(=O)O (stereo not given) — higher, 2.91%
- Cc1ccc(S(=O)(=O)Nc2ccc3c(c2)C(=O)N([C@H](C)CO)C[C@@H](C)[C@@H](CN(C)C(=O)Nc2cccc4ccccc24)O3)cc1 — lower, -59.7%
- COc1cccc(CC(=O)OCC(=O)NCc2ccc3c(c2)OCO3)c1 — higher, 9.81%
- COc1cc(C=NC2CCCCC2)ccc1O — lower, 0.2%

For `O=C(CNC(=O)OCc1ccccc1)Oc1cc2oc(=O)cc(-c3ccccc3)c2cc1Cl`, the inhibition was 52.2% (active).
For `O=C(Cc1csc(Nc2nc(=S)[nH]c3ccccc23)n1)NCCCN1CCN(c2cccc(Cl)c2)CC1`, the inhibition was 38.1% (active).
For `Cc1nnc(SCC(=O)Nn2cnnc2)s1`, the inhibition was 34.9% (active).
In the case of `O=C(Nc1ccccc1Cl)/C(Cl)=C(\Cl)S(=O)c1ccccc1` (stereo not given), the inhibition is reported as 70.5% (active).
For `O=C(Nc1ccccc1)c1nnsc1S(=O)(=O)c1ccc(Cl)cc1`, the inhibition was 56.9% (active).
`O=C1C(Cl)=C(Oc2ccccc2)C(=O)c2ccccc21` was tested, and the inhibition was 71.7% (active).
In the case of `Nc1c(C(=O)c2cccs2)sc2nsc(SCCN3CCCCC3)c12`, the inhibition is reported as 37.8% (active).
In the case of `O=C(/C=C/c1ccc(Cl)c([N+](=O)[O-])c1)c1ccc(O)cc1`, the inhibition is reported as 28.9% (active).
For `O=C(CSc1ncn[nH]1)Nc1nc(-c2cccc([N+](=O)[O-])c2)cs1`, the inhibition was 21.5% (active).
In the case of `Oc1ccc2ccc3cccc[n+]3c2c1`, the inhibition is reported as 23.5% (active).
With `O=C1C=C(c2ccc(Cl)cc2)C(=O)N1Nc1ccccc1` the inhibition was 34.1% (active).
With `CCN(CC)CCCC(C)n1c2nc(=O)[nH]c(=O)c-2nc2cc(Cl)ccc21` (stereo not given) the inhibition was 31.2% (active).
`COc1cc(/C=C(\C#N)c2nc3c(s2)CC(C)CC3)ccc1O` (stereo not given) was tested, and the inhibition was 23.2% (active).

— PubChem BioAssay AID624267 (The Scripps Research Institute Molecular Screening Center, 2012)
